Laboratory results as given in PubChem BioAssay AID2685 (National Center for Advancing Translational Sciences (NCATS), 2010).
Among all 320,000 compounds or so, about 2,100 (0.66%) were called active. Another 53% or so got no clear call; they are omitted. Calls follow the shape of the dose curve; as a rule, active = well fitted inhibition curve with a large enough effect in the signal ratio, with a control signal flat (not every such curve was filed as active); inconclusive = small, poorly fitted or top-dose-only effect, or effect the other way, or a change in a side signal; inactive = flat fitted curve, though single readings scatter; the % refers to the signal ratio. This excerpt belongs to a sample that is enriched for actives.

assay: qHTS Assay for Lipid Storage Modulators in Drosophila S3 Cells; conditions: BODIPY lipid droplet fluorescence, 18-24 h, cells fed with added oleic acid; cell number change: measured here: cell count max response; series mostly up to 46.1 µM;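 as to cell number change: cells counted by Cell Tracker Red CMTPX staining in the red channel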; as to lipid storage change, negative = inhibition: % is scaled to controls: 0 for no effect and ±100 for the full control effect
Procedure, shortened: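 Drosophila S3 cells loaded with oleic acid (400 uM, as added) and compounds at several concentrations; lipid droplets imaged by 488-nm laser-scanning cytometry, 500–530 nm intensity and object ratio to cell channel. Percent activity normalized to 20 uM Triacsin C.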
Potency is read from the fitted curve at half-maximal effect.

Compound	Potency	cell number change [%]	lipid storage change, negative = inhibition
O=C(N/C(=C\c1ccccc1)C(=O)N1CCOCC1)c1ccco1	inactive	1.67	–
CCCOc1ccc(C(C)=O)cc1CC(C(=O)OCC)C(=O)OCC	inactive	1.14	–
COc1ccc(C(=O)OCC(=O)Nc2cc(C)c(C)cc2[N+](=O)[O-])cc1	inactive	-12.7	–
Cc1ccc(N=c2sc(C)c(C)n2C)cc1	inactive	-18.9	–
COc1ccccc1N=C1NC(=O)/C(=C/c2ccc(N(C)C)cc2)S1	10.3 µM (active)	-21.8	–
COCCNC(=O)c1cccc2c1-c1ccccc1C2=O	inactive	-10.2	–
Cc1ccc(NC(=O)Nc2cccc([N+](=O)[O-])c2)cc1F	9.2 µM (active)	-9.68	–
CCCS(=O)(=O)c1nc(S(=O)(=O)c2ccc(C)cc2)c(N2CCN(C)CC2)s1	inactive	–	–
COc1ccc(CC(=O)NCC2CCCN(Cc3ccccc3Cl)C2)cc1 (stereo unspecified)	inactive	-2.61	–
C=CCOc1cccc(C2C(C(=O)c3ccco3)=C(O)C(=O)N2Cc2cccnc2)c1 (stereo unspecified)	inactive	4.96	–
CC(=O)N1c2c(cc(Br)cc2S(=O)(=O)NCc2ccc3c(c2)OCO3)CC1C (stereo unspecified)	inactive	-27.2	–
C=CCC(Nc1ccccc1)c1ccc(OC)c(OC)c1 (stereo unspecified)	inactive	7.9	–
CC1=C(C)CC(C(=O)Nc2ccc3c(c2)OCO3)C(C(=O)O)C1 (stereo unspecified)	inactive	-0.481	–
COc1ccccc1CNC(=O)C1CCN(S(=O)(=O)c2ccc(N3CCCC3=O)cc2)CC1	inactive	16.5	–
COc1ccc(/C=N/NC(=O)c2cccnc2)cc1CN1CCN(c2ccc(F)cc2)CC1	inactive	3.44	–
Cc1ccc(S(=O)(=O)N(C)C)cc1NC(=O)COC(=O)c1ccc2c(c1)OCCO2	inactive	-1.35	–
Cc1cc(NC(=O)CSc2nnc(-c3ccco3)n2C)no1	inactive	17.5	–
O=C(Nc1ccc2ccccc2c1)c1ccc2[nH]c(=O)c(=O)[nH]c2c1	inactive	-10.4	–
CCOc1ccccc1C(=O)NN1C(=O)C2CCCCC2C1=O (stereo unspecified)	inactive	2.53	–
O=C(CNC(=O)c1ccc(Br)o1)Nc1ncccc1O	inactive	–	–
CNC(=O)/C(=C\c1cccc(Oc2ccccc2)c1)NC(=O)c1ccccc1	inactive	2.1	–
CC(NC(=O)c1ccco1)c1nc(-c2ccc(Cl)cc2)no1 (stereo unspecified)	inactive	–	–
Cn1nc(C(=O)Nc2nc(-c3ccccn3)cs2)c2ccccc2c1=O	inactive	-20.7	–
O=S(=O)(NC(=NCc1ccccc1)c1ccccc1)c1ccc(Br)cc1	inactive	2.37	–

Compound	Potency	cell number change [%]	lipid storage change, negative = inhibition
O=C(CSc1ncnc2c1nnn2Cc1ccccc1)NC1CCCCC1	inactive	-19.4	–
COc1ccccc1C(=O)Nc1ccc(Br)cc1C	inactive	6.15	–
CCCS(=O)(=O)Nc1cccc(-c2cn3c(n2)SCC3)c1	inactive	-21.2	–
Cc1ccc2cc(C(c3nnnn3C3CCCC3)N(Cc3ccccc3)Cc3ccco3)c(=O)[nH]c2c1 (stereo unspecified)	inactive	-7.33	–
CCN(CC(=O)Nc1ccc(OC)cc1)C(=O)CCS(=O)(=O)c1ccc(C)cc1	inactive	4.09	–
CC1(C)C(C=C(Cl)Cl)C1C(=O)N(Cc1ccccc1Cl)C1CCS(=O)(=O)C1 (stereo unspecified)	inactive	-19.9	–
Cc1c(C(=O)O/N=C(\N)c2ccccn2)cccc1[N+](=O)[O-]	inactive	7.58	–
O=C1C2CCCN2C(c2cccs2)N1c1ccc(F)cc1 (stereo unspecified)	inactive	-1.44	–
CCOc1ncccc1C(=O)NCc1ccccc1Cl	inactive	–	–
COc1ccc(S(=O)(=O)N(C)CC(=O)N2CCCCCC2)cc1	inactive	7.92	–
O=C1C2CC=C(Cl)CC2C(=O)N1CCC[n+]1cccc2ccccc21 (stereo unspecified)	inactive	-1.42	–
CCC(Sc1nc(C)cc(C)n1)C(=O)Nc1nccs1 (stereo unspecified)	2.06 µM (active)	-0.54	–
Cc1cccc(C(=O)NCc2nnc(SCC(=O)Nc3nncs3)n2C)c1	inactive	-2.14	–
O=C(NCCN1CCN(C(=O)c2ccc([N+](=O)[O-])cc2)CC1)C(=O)NCc1ccccc1	inactive	-7.25	–
CC12CN(C(=O)c3ccc(Cl)cc3)C3(C#N)CC1CCC23C (stereo unspecified)	inactive	–	–
CCOc1ccc(Cc2c(Cl)nc(N)nc2Cl)cc1	inactive	–	–
CC1(C)CC(=O)C=C(Nc2ccc(S(N)(=O)=O)cc2)C1	inactive	5.75	–
CC(=O)c1ccc(N2CCN(S(=O)(=O)c3ccc(-c4cc(C)no4)s3)CC2)cc1	inactive	–	–
COc1cc(Cl)c(S(=O)(=O)NCCCn2ccnc2)cc1Cl	inactive	29	–
COc1ccc(N2CCN(CC(=O)c3ccc(Cl)cc3)CC2)cc1	6.51 µM (active)	–	–
Cc1c(/C=N/N=C2\CCC3C4CCc5cc(O)ccc5C4CCC23C)cnn1C (stereo unspecified)	inactive	13.3	–
CC(=O)Nc1cccc(C(=O)/C=C/c2ccc[nH]2)c1	inactive	9.89	–
O=C(NNc1c2ccccc2nc2ccccc12)c1ccc(O)cc1	16.4 µM (active)	-16.9	–
O=C(Cc1ccc(F)cc1)Nc1c(C(=O)N2CCN(c3ncccn3)CC2)oc2ccccc12	inactive	26.3	–

Compound	Potency	cell number change [%]	lipid storage change, negative = inhibition
CC(C(=O)NCc1ccc2c(c1)OCO2)N(c1ccccc1)S(C)(=O)=O (stereo unspecified)	inactive	7.31	–
N#CCOc1ccccc1/C=C/c1nc2ccccc2c(=O)[nH]1	0.82 µM (active)	5.41	–
CCC(=O)Nc1nn(C)c2nc3c(C)cccc3cc12	inactive	-9.14	–
N=c1c(C(=O)NCCN2CCOCC2)cc2c(=O)n3ccccc3nc2n1CCc1ccccc1	inactive	15.8	–
CCC(O)(CC)C(=O)NN(C(=O)CCl)c1ccccc1	20.6 µM (active)	-5.65	–
Cc1cc(NC(=O)Cn2nc3c(cc2=O)CCCC3)ccc1Br	inactive	19.1	–
COc1ccc(Cl)cc1NC(=O)CN(C)CC(=O)N1CC(=O)Nc2ccccc21	1.3 µM (active)	-5.42	–
Cc1ccc(CSc2nc3ccccc3c(=O)n2C)cc1	16.4 µM (active)	10.9	–
CCCCc1ccc(CC(=O)Nc2cc(S(=O)(=O)N3CCOCC3)ccc2O)cc1	20.6 µM (active)	-16.2	–
Clc1ccc(CNC2CCCC2)cc1	20.6 µM (active)	-30.8	–
O=C(Nc1ccc2c(c1)OCCO2)c1ccc(Cl)c([N+](=O)[O-])c1	16.4 µM (active)	-0.392	–
O=C(c1cccc(C(=O)N2CCN(c3ccccc3)CC2)c1)N1CCN(c2ccccc2)CC1	inactive	-3.1	–
O=C(COc1ccccc1Cl)Nc1ccc(S(=O)(=O)N2CCOCC2)cc1	inactive	-11.3	–
CCOC(=O)c1cccc(NC(=O)c2ccc(NC(=O)C3CCCO3)cc2)c1 (stereo unspecified)	14.6 µM (active)	-4.84	–
COc1cc(C(C[N+](=O)[O-])c2c(C)cc3ccccn23)ccc1O (stereo unspecified)	0.651 µM (active)	15.3	–
O=C(Nc1cccc(C(F)(F)F)c1)c1cncs1	inactive	–	–
FC(F)(F)c1cc(C(F)(F)F)c2ccc(N3CCN(c4ncccn4)CC3)nc2n1	inactive	9.76	–
C1=CC2CC1CC2CN1CCN(Cc2ccccc2)CC1 (stereo unspecified)	inactive	–	–
COc1ccc(S(=O)(=O)NC2CC(=O)N(c3ccc(C)c(C)c3)C2)cc1C (stereo unspecified)	inactive	–	–
COc1ccc(S(=O)(=O)Nc2cccc(-n3cnnn3)c2)cc1	inactive	-4.25	–
COc1cc2c(cc1OC)C(c1ccc([N+](=O)[O-])cc1)NC(=O)C2 (stereo unspecified)	6.51 µM (active)	-4.67	–
CC(=O)Nc1ccc(S(=O)(=O)Nc2c(NC3CCCCC3)c3ccccc3oc2=O)cc1	inactive	-18	–
O=C(NCCN1CCOCC1)c1cccn2c(=O)c3c4c(sc3nc12)CCCC4	inactive	-12.5	–
Cc1ccc(C(=O)OCC(=O)N2CCOCC2)cc1	inactive	-0.794	–

Compound	Potency	cell number change [%]	lipid storage change, negative = inhibition
COc1ccc(-n2nc([N+](=O)[O-])c(=NCCc3ccc(OC)c(OC)c3)n2O)cc1	0.82 µM (active)	-7.82	–
Cc1ccccc1CN1CCC(n2nccc2NC(=O)CCOc2ccccc2)CC1	inactive	–	–
Cc1cccc(-n2ncc3c2CCCC3NC(=O)CCN2CCCO2)c1C (stereo unspecified)	inactive	-19.9	–
O=C(CN1C(=O)COc2ccccc21)Nc1ccc2c(c1)OCCO2	inactive	3.43	–
N#C/C(=C/c1cccc([N+](=O)[O-])c1)C(=O)Nc1ccccc1O	inactive	0.725	–
Cc1ccc(NC(=O)CC(NC(=O)c2ccccc2Cl)c2ccccc2)nc1 (stereo unspecified)	inactive	12.3	–
COc1cccc(CNC(=O)CCCCCn2c(=S)[nH]c3ccc(N4CCOCC4)cc3c2=O)c1	inactive	4.01	–
CCCc1ccc2oc(C(=O)N3CCN(c4cnccn4)CC3)c(C)c2c1	inactive	-14.5	–
COc1cccc(CN2CCN(C3CCN(c4ccccc4C)CC3)CC2CCO)c1 (stereo unspecified)	inactive	-24	–
COc1ccc(S(=O)(=O)N2CCCC(C(=O)N3CCCCCC3)C2)cc1 (stereo unspecified)	inactive	–	–
CC(C)c1ccccc1NC(=O)c1ccc2ncsc2c1	inactive	3.81	–
CCCn1c(-c2ccccc2)nc2c(=O)n(C)c(=O)[nH]c21	inactive	-15.6	–
CN(c1ccc(C(=O)N2CCN(c3ccc(F)cc3)CC2)cc1)S(C)(=O)=O	inactive	–	–
O=C(COc1ccc(Br)cc1)NCCCn1ccnc1	inactive	9.25	–
Cc1cc2ccccn2c1C(C[N+](=O)[O-])c1ccc(N(C)C)cc1 (stereo unspecified)	inactive	12.9	–
COc1ccc(N2CCN(CC(=O)Nc3cccc(S(=O)(=O)N4CCOCC4)c3)CC2)cc1	16.4 µM (active)	-21.6	–
C=CCn1c(-c2cccc(OC)c2OC)n[nH]c1=S	–	6.07	16.6% [at 9.22 µM] (inactive)
CCOc1ccc(S(=O)(=O)N2CCN(C(=O)c3cc(C4CC4)nn3-c3ccccc3)CC2)cc1	inactive	-18	–
CCCCCCC(=O)NN1CCN(C)CC1	25.9 µM (active)	-18.7	–
CC(C)=CCCC(C)CN(C)CCc1ccccn1 (stereo unspecified)	18.4 µM (active)	-0.762	–
Cc1cc(C)cc(N(CC(=O)O)S(=O)(=O)c2c(C)noc2C)c1	23.1 µM (active)	2.34	–
CCOc1ccc(NC(=O)CSc2nc3ccccc3nc2N2CCOCC2)cc1	20.6 µM (active)	-28	–
CCc1ccc(NC(=S)N(CCN2CCOCC2)Cc2ccccc2F)cc1	inactive	13.9	–
